This is a sample that favours compounds with a hit; in the whole collection about 4.7% have one here.
PABP FP inh – PABP-poly(A) binding inhibition; AID 2014; PABP-poly(A) RNA binding, fluorescence polarization; inhibition, % at 35 µM; 290,000 compounds, 1% hits;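 note: calls also rest on retests at 20 µM and on dose response follow-up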
MLLE-PAM2 inh – inhibitors of microRNA-mediated deadenylation, human PABP1 MLLE binding | P11940 | GST-MLLE / FITC-PAM2 fluorescence polarization | inhibition, % at 20 µM | 360,000 compounds, 0.36% hits; in the data active = inhibition above about 35%, passing the limit was not always enough
ALR inh – inhibitors of human sulfhydryl oxidase ALR; P55789; purified ALR, DTT oxidation, H2O2 HRP-luminol luminescence; inhibition, % (no concentration beside the values); 290,000 compounds, 3.8% hits; AID 485317;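 active = mean replicate inhibition above about 79%, with every replicate also reaching it, limit read from the data; inconclusive = only one of the two criteria met; inactive = mean below limit and not every replicate reaching it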
eIF4H inh – inhibitors of RNA binding by human eIF4H. inhibition, % at 35 µM. 290,000 compounds, 0.94% hits. eIF4H fluorescence polarization binding assay. Q15056. AID 2012;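 note: calls also rest on retests at 20 µM and on dose response follow-up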
Efflux pump mplx – inhibitors of Candida antifungal efflux pumps expressed in yeast; S. cerevisiae Candida pump triplex, Nile Red efflux; inhibition, % at 10 µM; 330,000 compounds, 0.44% hits; AID 485275;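 active = plate passing quality check with inhibition over a set limit, or well fluorescence over plate mean plus 4 SD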;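 note: Nile Red retained in pooled yeast measured as flow cytometry median fluorescence; higher means more Nile Red kept so more efflux inhibition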
UBC9 SUMO inh – blocks human SUMOylation mediated by UBC9 | P63279 | HTRF SUMOylation assay, SAE1/SAE2 + UBC9, in vitro | inhibition, % at 35 µM | 290,000 compounds, 0.36% hits | AID 2006; in the data active = inhibition above about 50%, passing the limit was not always enough; inconclusive = no clear call, values can overlap the other calls
Target sequence (P63279 whole entry, looked up): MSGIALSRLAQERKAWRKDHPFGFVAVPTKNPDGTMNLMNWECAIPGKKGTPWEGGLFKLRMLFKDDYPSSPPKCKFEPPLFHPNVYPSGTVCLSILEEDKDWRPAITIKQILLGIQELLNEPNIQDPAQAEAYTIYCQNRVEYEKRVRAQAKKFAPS
Each line names hits and unclear results; the compound was inactive in the other large screens; ! = a repeat was not active. Unless noted, the rule behind the calls is not given here.

Nc1c(-c2ccccc2)c(CSc2nc3ccccc3[nH]2)nn1-c1cccc(Cl)c1	ALR inh 91
CCOC(=O)c1cnc(-n2[nH]c(C)cc2=O)[nH]c1=O	PABP FP inh active, eIF4H inh 100
CC(C)n1c(-c2ccc(C(C)(C)C)cc2)n[nH]c1=S	ALR inh 82
COc1ccc(NC(=S)NNC(=O)Cn2nc([N+](=O)[O-])cc2C)cc1	ALR inh 81.2
COC(=O)c1ccc(NC(C)=O)cc1O	none (no result: MLLE-PAM2 inh, ALR inh, Efflux pump mplx)
O=C(NC(=S)Nc1cccnc1)c1cc2ccccc2o1	MLLE-PAM2 inh 41
CC1(C)C(=O)C=CC(=O)C(C)(C)C(=O)C=CC(=O)C(C)(C)C2=CC=C(O2)C(C)(C)C(=O)C=CC1=O	none (no result: PABP FP inh, ALR inh, eIF4H inh, Efflux pump mplx, UBC9 SUMO inh)
CCn1c(CSCc2ccc(Cl)cc2)n[nH]c1=S	none
COc1ccc(S(=O)(=O)n2nc(OC(=O)c3ccco3)cc2N)cc1	ALR inh 97.2
Cc1cccnc1Nc1nc(-c2ccc(O)cc2O)cs1	ALR inh 76.6
Cc1ccc(NC(=O)CSc2nc(O)c(Cc3ccccc3)c(=O)n2-c2ccccc2)cc1	ALR inh 98.8
Cc1ccsc1C(=O)N1CCCC(C)(C(=O)O)C1 (configuration not stated)	none (no result: PABP FP inh, ALR inh, eIF4H inh, Efflux pump mplx, UBC9 SUMO inh)
COc1ccc(N2CCN(C(=O)CCCC(=O)c3ccccc3)CC2)cc1	none
O=C(O)c1cncc(C#Cc2ccccc2)c1	none
CCCS(=O)(=O)NC(=O)C1(C)CCN(C(=O)c2cccc(OC(F)(F)F)c2)C1 (configuration not stated)	none (no result: PABP FP inh, ALR inh, eIF4H inh, Efflux pump mplx, UBC9 SUMO inh)
Cc1cc(C)c(C(=O)COC(=O)c2ccc(NC(=O)CC#N)cc2)cc1C	none
Cc1nc(-c2cccc(S(=O)(=O)N3CC(C)OC(C)C3)c2)cs1 (configuration not stated)	ALR inh 98.5
COc1ccccc1CC(=O)Nc1ccc(S(=O)(=O)N2CC(C)CC(C)C2)cc1 (configuration not stated)	none (no result: PABP FP inh, eIF4H inh, UBC9 SUMO inh)
N#CCC(=O)Nc1ccc(C(=O)OCC(=O)Nc2cc(-c3ccccc3)nn2-c2ccccc2)cc1	none (no result: PABP FP inh, ALR inh, eIF4H inh, Efflux pump mplx, UBC9 SUMO inh)
COc1cccc(-c2c(C(=O)N/N=C(\C)c3ccco3)nnn2-c2nonc2N)c1	none
Cc1nn(Cc2ccccc2)c2c1C(c1ccncc1)C(C#N)=C(N)O2 (configuration not stated)	none (no result: MLLE-PAM2 inh)
CCOC(=O)Nc1ccc2c(c1)ncn2C1CCCCC1	ALR inh 83.6
CC(O)(c1ccc(F)c(F)c1)c1nc(-c2ccoc2)cs1 (configuration not stated)	none (no result: PABP FP inh, ALR inh, eIF4H inh, Efflux pump mplx, UBC9 SUMO inh)
Cc1ccc(NC(=S)C2=C(O)c3ccccc3N(C)S2(=O)=O)cc1	MLLE-PAM2 inh 40.0 (no result: ALR inh)
C=C1CC(COc2ccc3c(C)c(Cl)c(=O)oc3c2)(c2ccccc2)OC1=O (configuration not stated)	none (no result: PABP FP inh, ALR inh, eIF4H inh, Efflux pump mplx, UBC9 SUMO inh)
C/C(=N\NC(=O)c1ccccc1C)c1cccc([N+](=O)[O-])c1	none
C=CCOC(=O)C1=C[C@H](c2ccc3c(c2)OCO3)C[C@H](OCCCCO)O1	none (no result: PABP FP inh, eIF4H inh, UBC9 SUMO inh)
CC(=O)c1c(C)cc(C)c(CSc2nnc(-c3ccco3)o2)c1C	ALR inh 90
O=C(NCC(=O)N1CCCCCCC1)c1ccc(Cl)c(Cl)c1	none (no result: PABP FP inh, ALR inh, eIF4H inh, Efflux pump mplx, UBC9 SUMO inh)
c1ccc(Nc2c3c(nc4ccccc24)CCC3)cc1	none (no result: ALR inh)
Cn1c(=O)oc2cc(S(=O)(=O)Nc3cccc4c3CCCC4)ccc21	PABP FP inh 56, eIF4H inh 62
N=c1c(C(=O)NCc2ccco2)cc2c(=O)n3ccccc3nc2n1CC1CCCO1 (configuration not stated)	MLLE-PAM2 inh 47 (no result: PABP FP inh, eIF4H inh, UBC9 SUMO inh)
Clc1ccc(N2CCN(c3ccnc(Cl)n3)CC2)cc1	none (no result: PABP FP inh, eIF4H inh, UBC9 SUMO inh)
C[C@@H]1CCC[C@@]2(O[C@@H](CCO)C[C@H](O)[C@H]2O)O1	none (no result: PABP FP inh, eIF4H inh, UBC9 SUMO inh)
O=C(c1ccc2c(c1)N(Cc1ccc(F)cc1)CCS2)N1CCOCC1	ALR inh 99
O=C(COC(=O)CCC(NC(=O)OCc1ccccc1)C(=O)OCC(=O)Nc1ccccc1)Nc1ccccc1 (configuration not stated)	PABP FP inh 58.6
Nc1nc(NCc2ccco2)nc(N2CCN(Cc3ccccc3)CC2)c1[N+](=O)[O-]	none
Oc1ccc(C=Nc2cccc3ccccc23)c(O)c1	none
CCn1cc(C(=O)Nc2ccccc2C(=O)OC)cn1	none (no result: PABP FP inh, eIF4H inh, UBC9 SUMO inh)
Cc1cc(C(=O)COC(=O)c2ccc(Br)o2)c(C)n1Cc1ccco1	none (no result: MLLE-PAM2 inh)

Compound activity (PubChem BioAssay)
